Measured values taken from the supplement of paper PMC6555819.

Key:
Test in all cases: PBM binding z-score (relative to random genomic background probes); higher = stronger binding; sequences stand for … in GC…GCGATTGACAGCGTAGAATGAAGG
[1] = tested on: FXR:RXRa (NR concentration 270 nM, RXRa partner concentration 90 nM)
In short: (§1)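 Probes were double-stranded and carried 34-nt variable regions with direct-repeat seeds, single-nucleotide variants, half-site ablations and random human genomic background sequences, printed on custom Agilent 4×180K protein-binding microarrays. Arrays were incubated 1 h with ligand-free nuclear receptor dimers in PBS pH 7.4, 2% milk, 0.02% Triton X-100, 1 mM DTT, 0.2 mg/mL BSA and 0.4 mg/ml salmon testes DNA. Antibodies against each partner (one per run) detected binding, and scanned fluorescence was regression-normalized. Binding z-scores use the random background probes as reference.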

[2] = tested on: LXRa:RXRa (NR concentration 270 nM, RXRa partner concentration 90 nM)
In short: as §1

[3] = tested on: LXRa homodimer (NR concentration 270 nM)
In short: as §1

[4] = tested on: LXRb:RXRa (NR concentration 270 nM, RXRa partner concentration 90 nM)
In short: as §1

[5] = tested on: LXRb homodimer (NR concentration 270 nM)
In short: as §1

[6] = tested on: PPARa:RXRa (NR concentration 270 nM, RXRa partner concentration 90 nM)
In short: as §1

[7] = tested on: PPARg:RXRa (NR concentration 180 nM, RXRa partner concentration 90 nM)
In short: as §1

[8] = tested on: PPARg:RXRa 270nM:90nM, anti-RXR (NR concentration 270 nM, RXRa partner concentration 90 nM)
In short: as §1

[9] = tested on: PPARg:RXRa 30nM:10nM, anti-RXR (NR concentration 30 nM, RXRa partner concentration 10 nM)
In short: as §1

[10] = tested on: PPARg:RXRa 90nM:30nM, anti-RXR (NR concentration 90 nM, RXRa partner concentration 30 nM)
In short: as §1

[11] = tested on: PPARg:RXRa DBDmut IVT, anti-RXR (DBD mutation: RXRa K156A/R161A, NR concentration 270 nM, RXRa partner concentration 90 nM)
In short: as §1

[12] = tested on: PPARg:RXRa IVT, anti-PPARg (NR concentration 270 nM, RXRa partner concentration 90 nM)
In short: as §1

[13] = tested on: PPARg DBDmut:RXRa IVT, anti-PPARg (DBD mutation: PPARg1 K132A/R137A, NR concentration 270 nM, RXRa partner concentration 90 nM)
In short: as §1

[14] = tested on: PPARg DBDmut IVT, anti-PPARg (DBD mutation: PPARg1 K132A/R137A, NR concentration 270 nM)
In short: as §1

[15] = tested on: PPARg homodimer (NR concentration 180 nM)
In short: as §1

[16] = tested on: PXR:RXRa (NR concentration 270 nM, RXRa partner concentration 90 nM)
In short: as §1

[17] = tested on: PXR homodimer (NR concentration 270 nM)
In short: as §1

[18] = tested on: RARa:RXR (NR concentration 270 nM, RXRa partner concentration 90 nM)
In short: as §1

[19] = tested on: RARa homodimer (NR concentration 270 nM)
In short: as §1

[20] = tested on: RARb:RXRa (NR concentration 270 nM, RXRa partner concentration 90 nM)
In short: as §1

Sequence	PBM binding z-score [1]	PBM binding z-score [2]	PBM binding z-score [3]	PBM binding z-score [4]	PBM binding z-score [5]	PBM binding z-score [6]	PBM binding z-score [7]	PBM binding z-score [8]	PBM binding z-score [9]	PBM binding z-score [10]	PBM binding z-score [11]	PBM binding z-score [12]	PBM binding z-score [13]	PBM binding z-score [14]	PBM binding z-score [15]	PBM binding z-score [16]	PBM binding z-score [17]	PBM binding z-score [18]	PBM binding z-score [19]	PBM binding z-score [20]
ATCTCTAGGTAAGACCCAGTTCAGTGAAGAACGC	0.43	0.778	0.612	0.599	0.872	0.54	0.457	0.208	0.196	0.526	2.24	1.79	0.676	0.699	0.695	0.9	1.45	0.59	0.821	0.371
CCGTCTGGGGCAGAAAGGTTACCATACCATCCGG	0.119	0.206	-0.115	0.58	-1.19	1.64	0.9	1.95	0.171	0.988	0.505	0.764	-1.18	-1.86	0.553	0.821	-0.115	1.51	-0.0366	1.54
GGAACGAGGGCATTCGAGTTGATCGCATGGCGAT	1.56	1.88	-0.524	0.182	-1	1.17	0.585	0.552	-0.63	0.176	3.31	1.97	-0.808	-0.537	-0.069	3.96	1.47	0.882	-1.16	1.68
ACTTACGGGTCCACGAGGTTATAGCACGCGTATA	0.87	0.822	0.478	1.39	0.189	1.6	1.01	0.696	0.165	0.469	0.0725	0.67	0.473	0.278	0.407	1.48	1.01	1.8	0.384	1.15
CCTCGGAGGACAACAGGCGGTCAGAGCTGCCAGA	-0.211	-0.0211	0.394	-0.76	-1.15	-0.468	-0.327	-0.898	-0.775	-1.03	-0.178	-0.851	-1.43	-1.37	-0.158	-0.464	-0.435	-0.312	-0.034	1.61
AGAAAGAGGTTATTAAGATCAGGGAATTGCGGTC	2.15	2.15	0.442	1.75	0.379	2.71	1.18	1.43	0.665	1.29	1.7	1.4	0.63	0.0238	1.2	1.38	0.96	1.93	1.28	1.97
GGAACGAGGGCAAAGTGGATAGCATCTGTCGACG	0.8	0.482	-0.564	0.23	-0.66	2.86	4.34	5.37	3.71	5.67	3.95	3.72	0.652	0.661	1.42	0.489	0.241	0.674	-0.182	2.27
CCGACTGGGGCATAAGGTTACCATGAGCCAGCCC	0.192	1.36	-0.247	0.153	-1.3	1.9	2.48	3.24	1.36	2.8	2.64	3.31	-0.794	-1.56	0.331	0.16	-0.667	1.16	0.564	1.55
TCTATTAGTTGATTAGGGCAAGCGAAACAGCGGA	0.582	0.347	0.126	0.37	0.284	0.756	-0.0527	2.03	3.67	2.81	1.88	1.33	0.35	0.93	0.455	0.314	0.381	0.428	1.01	0.893
CCTCGGAGGACAACAGGAGGTCAGCGCTGCCAGA	1.63	2.48	1.84	1.66	-0.537	2.37	0.445	0.734	-0.791	0.307	0.165	0.649	-1.42	-1.72	2.38	2.56	0.451	2.71	0.815	3.27
CCTACTGGGCCAAAGGTCATGGATTCCAATGCTC	5.14	5.37	2.61	5.06	0.296	6.56	12	9.45	10.3	10.5	5.34	6.68	-0.19	-0.578	2.93	5.44	0.496	6.58	0.489	4.92
TCACATAGGTAAATGCTAGGTGAAAGTCCGATCT	0.401	0.564	-0.036	0.378	-0.343	1.03	0.475	1.83	3.11	2.49	2.22	1.12	0.19	-0.0289	-0.198	0.34	-0.0319	0.692	-0.153	0.251
ACTAGCAGGCCAAGATTGGGTCACTCAAACAAAG	-0.0447	-0.288	-0.493	0.338	-0.861	1.33	0.272	0.402	-0.526	-0.361	0.594	1.6	-0.903	-0.363	0.0638	0.192	-0.441	0.988	-0.597	1.47
ACAGACAGGTGATGAAGGTAGCTCAGGCTATCAT	-0.0912	-0.299	-0.372	-0.485	-0.548	-0.377	0.539	-0.247	-0.307	0.0803	0.00476	-0.161	-0.42	-0.376	-1.11	-0.38	0.0281	-0.246	0.11	0.0595
TCTCGGATGACACGAAGGTCAGAGCTTTCCAGAG	2.3	1.55	0.495	1.4	-0.796	2.24	0.758	2.21	2.77	2.56	1.37	0.539	-0.684	-0.814	0.961	1.62	0.0323	2.3	-0.214	2.55
TCGAGTAGGGTACCAATGGGGCATTCAGCTTTCT	-0.419	-0.00421	-0.466	0.0817	-0.885	0.453	-0.266	0.942	0.889	0.836	1.51	1.1	-1.19	-0.695	-0.571	-0.333	-0.807	-0.262	-1.44	0.103
CGAACAAGGTCAGAACAGGACAGTGAAGGATGAT	4.33	3.42	0.289	2.42	0.289	3.91	3.09	3.2	1.12	1.95	2.79	3.05	0.722	0.826	1.5	3.22	0.399	2.47	0.0836	4.31
CCGACTGGGACAGAAAGGTTACCATACCATCCGG	0.177	0.493	-0.124	0.512	-1.05	1.71	1.4	1.74	0.364	1.34	0.593	1.09	-0.448	-0.875	1.09	1.01	0.0178	1.63	-0.302	1.47
CCTAATGGGCCACGAAAGGTCATTGATTCAGTGA	3.91	5.44	4.82	4.5	0.556	4.42	3.05	4.1	1.8	3.4	3.95	4.1	0.487	0.297	2.38	5.44	1.32	5.08	0.945	4.16
CAAACTACGTCACCGGAAGGTCAAAGTCCGCATG	3.24	3.3	3.72	3.48	1.01	3.5	1.14	1.71	0.159	1.15	0.517	1.61	0.449	1.03	2.68	3.83	1.39	4.14	1.23	3.3
AGAATGAGTTTAAGATCAGGGAAACAGAATACAT	-0.0291	-0.0527	-0.102	-0.0907	-0.243	-0.0432	0.814	-0.0778	0.203	0.0165	-0.319	-0.227	0.514	0.367	0.191	0.341	0.729	0.163	0.965	0.406
AGTCAATGTTCAGGACGAGGTAACGTAAAGCACG	-0.0403	-0.35	-0.0733	-0.154	-0.516	-0.141	0.531	-0.297	0.071	-0.0574	-0.569	0.526	0.282	0.266	-0.126	-0.119	-0.33	0.306	0.567	0.167
GCAGACAGGTGCAACGCAGGTAACTCAGGGTGGC	-0.722	-0.509	-0.668	-0.958	-1.31	-0.475	0.119	-0.844	-0.761	-0.904	-0.637	-0.593	-1.75	-1.51	-0.974	-0.377	-0.796	0.0404	-1.09	-0.3
TCTAGTTGGTCAAAGGTCATACACTCGAAATGCG	5.83	6.03	4.66	5.62	2.02	6.59	10.8	9.47	9.65	10.2	3.45	5.82	1.78	2.27	4.5	6.04	3.03	7.27	3.78	4.73
TCATATAGGTAAACAGGGGAAAGTCCGTAAGTTA	1.29	1.09	0.283	0.925	-0.0206	1.61	1.52	2.89	3.92	3.45	4.67	3.46	1.62	0.87	1.18	0.921	0.414	1.21	0.805	0.676
TGTCAAAGTTCAAAGGTAGCGTAAGTATCCACAC	6.72	6.04	4.44	4.05	1.42	5.57	8.17	7.45	4.48	7.05	0.0975	4.06	0.876	0.963	-0.119	5.11	3.16	4.97	0.73	5.09
CCTCGGATGACAACAGGAGGTCAGAGCTGCCAGA	0.859	1.83	1.84	1.53	-0.0301	1.91	0.547	0.588	-0.476	0.0996	-0.191	-0.245	0.202	-0.797	1.63	1.72	0.385	2.22	1.58	2.02
CGTCCAAGTTCAATGCTAGGTCAGTGAAAGCATT	3.05	3.56	2.36	1.92	0.297	2.42	-0.0137	0.79	-0.404	0.397	0.331	0.878	0.0119	0.59	2.95	4.21	4.73	3.6	1.33	3.79
